Screens (PubChem BioAssay)
EBV LMP1 NFkB – Epstein-Barr LMP1 NF-kappaB reporter inhibition. LMP1-induced NF-kappaB luciferase reporter cells, luminescence. inhibition, % at 12.5 µM. AID 504558. hit rate 0.69% among 350,000; in the data active = inhibition above about 41%;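 note: 0% = neutral control wells and 100% = reference inhibitor control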
EWS-Fli block – blocks EWS/Fli oncoprotein-driven transcription. A673 NR0B1-luciferase reporter, viability-normalised. inhibition, % at 12.6 µM. hit rate 0.67% among 350,000;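 active = mean inhibition of at least 50% after viability correction, with every replicate also passing that limit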;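 note: firefly luciferase signal divided by Alamar Blue viability fluorescence both relative to DMSO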
LGR2 antag – inhibitors of bursicon-induced Drosophila LGR2 receptor cAMP signaling; HEK293 LGR2, CRE-luciferase, bursicon-stimulated, 4 h; inhibition, % at 9.99 µM; hit rate 0.35% among 380,000; AID 720647;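 active = drop in luminescence signal, shown as inhibition above about 50% in the replicate tests, limit read from the data, passing the limit was not always enough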;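 note: agonist challenge used bursicon conditioned medium at about half maximal strength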
TWEAK Fn14 block – TWEAK-Fn14 signaling inhibition | hit rate 2% among 360,000 | AID 1159606 | TWEAK-stimulated Fn14 reporter cells, luciferase luminescence, 8 h | inhibition, % at 10 µM; in the data active = inhibition above about 50%
TROY signal inh – TROY signaling inhibition; inhibition, % at 10 µM; hit rate 0.98% among 360,000; Q293 LMP1-TROYcd NF-kB luciferase reporter, 4 h;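 active = compounds whose plate-normalised and pattern-corrected inhibition of the luciferase reporter signal at the single screening dose is 50% or more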
The depositor's hits bear a star; u = inconclusive; x = no result given. Hits are enriched below; roughly 2.6% of the tested compounds scored in any of these assays.

SMILES | EBV LMP1 NFkB | EWS-Fli block | LGR2 antag | TWEAK Fn14 block | TROY signal inh
Nc1c(C(=O)NCC2CCCO2)sc2nc3c(c(-c4ccco4)c12)CC/C3=C\c1ccco1 (configuration not stated) | -5.6 | -9.0 | x | 88.9* | 9.0
C[C@@H]1CN([C@@H](C)CO)C(=O)c2cccc(NC(=O)Nc3ccc(F)cc3)c2O[C@H]1CN(C)C(=O)Nc1cccc2ccccc12 | x | 9.7 | 9.1 | x | x
Cc1ccc(-c2nn(-c3ccccc3)cc2C(=O)Nc2ccc(C(=O)O)cc2)cc1 | -3.0 | -37.4 | -25.1 | 0.6 | -41.4
O=C(COc1ccc(CO)cc1Cl)Nc1ccc(F)cc1 | -34.4 | x | x | 62.8* | 6.8
Cc1ccc(Cc2c(C)c(C#N)c3[nH]c4ccccc4n3c2=O)cc1 | 6.6 | 25.8 | 11.1 | 61.4* | 59.7*
Cc1ccc(S(=O)(=O)Nc2ccc3c(c2)C(=O)N([C@H](C)CO)C[C@H](C)[C@@H](CN(C)Cc2ccncc2)OCCCC[C@H](C)O3)cc1 | x | 4.1 | 0.6 | x | x
CCOc1ccc2nc(NC(=O)c3ccc(OC)c(S(=O)(=O)N4CCOCC4)c3)sc2c1 | -1.0 | x | x | 43.8 | 53.0*
COc1ccc(NC(=O)C(=O)NCCC2CCCCN2S(=O)(=O)c2ccccc2)cc1 (configuration not stated) | 0.9 | 52.1* | -0.7 | 20.8 | 17.3
O=C(COC(=O)c1ccccc1C(=O)c1ccc(Cl)c([N+](=O)[O-])c1)NC1CCCCCC1 | 86.6* | x | x | 98.5* | 78.0*
Nc1nc(N)nc(-c2ccc(Cl)c(Cl)c2)n1 | 6.3 | -128.7 | 27.3 | 60.1* | -3.2
Cc1ccc(S(=O)(=O)N2CCC(C(=O)NCCCn3ccnc3)CC2)cc1 | -3.5 | 5.0 | -0.8 | 1.5 | 10.6
CCCNC(=O)N1[C@@H](CO)[C@@H](c2ccccc2)C12CN(C(=O)c1cccnc1)C2 | x | 2.7 | -14.8 | x | x
OC(COc1ccccc1)CN1CCCCC1 (configuration not stated) | 0.9 | -7.3 | 12.0 | 0.0 | -8.9
Cc1ccccc1-c1ccc([C@@H]2[C@H]3CN(C(=O)Nc4cccc(F)c4)CCCCN3[C@H]2CO)cc1 | x | 19.1 | 3.5 | x | x
O=C(Nc1ccc2c(c1)OCO2)N[C@H]1CC[C@H](CCNC(=O)C2CCCCC2)O[C@@H]1CO | x | 4.8 | 2.9 | x | x
Cc1cccc(OCc2n(CC(=O)OC3CC(C)CCC3C(C)C)c3ccccc3[n+]2C)c1 (configuration not stated) | -14.6 | x | x | 74.5* | 64.2*
O=C(Nc1cccnc1)C1COc2ccccc2O1 (configuration not stated) | 3.6 | x | x | 5.6 | -12.3
COc1cc(CCC(=O)Nc2nnc(C)s2)cc(OC)c1OC | 0.7 | 51.5* | 2.0 | 8.1 | 2.8
COc1cc(C(=O)Nc2cc(C)ccn2)ccc1OCC(=O)N1CCOCC1 | 1.7 | x | 7.7 | 92.5* | 14.4
NCC[C@H]1CC[C@@H](NC(=O)C2CCCC2)[C@@H](CO)O1 | x | -3.0 | 1.5 | x | x
O=c1c2ccccc2nc(/C=C/c2ccccc2)n1CCCO | 5.2 | -1.0 | 8.2 | -14.4 | -19.4
OCCCNc1ncnc2scc(-c3ccc(Cl)cc3)c12 | 24.6 | -15.2 | 19.3 | 73.2* | 31.7
C[C@@H]1CN([C@H](C)CO)C(=O)c2cc(NC(=O)Nc3ccc4c(c3)OCO4)ccc2O[C@H]1CN(C)S(=O)(=O)c1ccc(Cl)cc1 | x | -2.8 | x | x | x
O=[N+]([O-])c1ccc(/C=N/N=C/c2ccc([N+](=O)[O-])o2)o1 | -17.1 | u | 82.4* | 83.9* | -60.9
O=C(N=C1c2ccccc2CN1c1ccc(F)c(F)c1)c1cccnc1 | -14.0 | -30.5 | -15.3 | 52.3* | -48.4
SMILES | EBV LMP1 NFkB | EWS-Fli block | LGR2 antag | TWEAK Fn14 block | TROY signal inh
COc1ccc(-c2nnc(SCC(=O)NCCc3ccccc3)o2)cc1 | 3.1 | x | x | 87.3* | x
O=C(O)c1cccc(N/N=C/c2ccc(F)c(F)c2)c1 | -9.3 | -4.2 | -68.2 | -19.6 | -76.8
COc1ccc(-c2cc(C(=O)Nc3ccc(C)c(C)c3)no2)cc1 | 6.9 | -5.0 | 0.5 | -17.0 | -0.4
Cc1ccc2cc3c(N)c(C(=O)N4CCOCC4)sc3nc2c1 | -5.6 | x | x | -2.2 | -13.1
CO[C@@H]1CN(C)C(=O)c2cc(NC(=O)Nc3ccccc3F)ccc2OC[C@@H](C)N(C(C)=O)C[C@@H]1C | x | 0.3 | -4.8 | x | x
Cc1cccc(-c2cc3c(N=O)c4ccccc4c-3n[nH]2)c1 | -24.6 | -4.1 | -10.5 | 53.0* | 38.1
CC(=O)N1[C@H](CO)[C@@H](c2ccccc2)[C@H]1CN(CC(C)C)C(=O)c1ccccn1 | x | -5.4 | -2.3 | x | x
Cn1c(=O)c(C(=O)Nc2ncccc2O)c(O)c2ccccc21 | -19.5 | x | x | 8.2 | -22.4
O=C(O)c1cccc(NC(=O)c2ccc(Cl)c(S(=O)(=O)N3CCCCCC3)c2)c1 | 56.6* | 1.1 | -4.9 | -40.5 | -64.2
Cc1c(Cc2ccccc2)sc(NC(=O)/C=C/c2cccc3ccccc23)c1C(N)=O | 12.8 | 60.0* | 13.1 | 17.1 | -20.2
CC(C)(C)c1ccc(/C=C2\SC(=O)N(CCNC(=O)c3cccc(S(=O)(=O)N4CCOCC4)c3)C2=O)cc1 | 20.2 | x | x | 93.0* | 83.5*
COc1ccc2c3c([nH]c2c1)[C@@H](CO)N(C(C)=O)CC31CCN(C(=O)Nc2ccccc2F)CC1 | x | 2.7 | 2.3 | x | x
Cc1[nH]c2ccccc2c1CC(=O)Nc1ccc(Nc2cccnc2)c(-c2ccc(Oc3ccccc3)cc2)c1 | x | 15.3 | 14.0 | x | x
CCCC(=O)NC(c1ccc(Cl)cc1Cl)c1ccc2cccnc2c1O (configuration not stated) | 62.8* | 37.9 | 34.8 | 12.0 | 34.3
CNC[C@H]1Oc2ccc(NC(=O)CCC(F)(F)F)cc2C(=O)N([C@H](C)CO)C[C@@H]1C | x | -8.5 | 5.8 | x | x
Cc1ccc(NS(=O)(=O)c2ccc(Cl)c(NC(=S)NC(=O)C3CCCCC3)c2)cc1Cl | -7.1 | x | 2.6 | 65.2* | 36.5
CCC(=O)Nc1ccc(NC(=O)c2ccccn2)cn1 | 0.1 | x | x | 46.5 | 1.5
C[C@H]1CN([C@@H](C)CO)C(=O)CCCn2cc(nn2)CO[C@@H]1CN(C)S(=O)(=O)c1ccccc1 | x | 0.6 | 16.9 | x | x
Oc1cccc(-c2nc3ccccc3s2)c1 | -12.8 | x | x | 54.2* | 15.8
COc1ccc(OCC(O)Cn2c(=N)n(Cc3ccccc3)c3ccccc32)cc1 (configuration not stated) | -1.9 | x | x | 22.6 | 11.9
CC(=O)NC(c1ccc2ccccc2c1)c1ccc2cccnc2c1O (configuration not stated) | 48.9* | 40.1 | 20.1 | 9.8 | 34.5
CCOC(=O)c1c2c(n(C)c1C)C(=O)C(=O)c1ccc(Br)cc1-2 | 77.0* | x | x | 86.9* | 44.6
Oc1cccc2ccc(/C=C/c3ccccc3Br)nc12 | 12.1 | -71.4 | -95.3 | 55.7* | 54.7*
CC(=O)c1ccc2c(c1)OCCOCCOCCOCCOCCO2 | x | 3.7 | 8.9 | 87.4* | -2.6
Cc1ccc(Nc2nc(-c3c(C)nc4ccccn34)cs2)cc1 | -2.1 | x | 12.6 | 94.5* | 59.0*
Nc1ccc(C(=O)N/N=C\c2ccc(OC(=O)c3ccccc3Cl)cc2)cc1 | -11.7 | -17.5 | 4.6 | -10.0 | 11.8
